A selection: hits, their analogues and other compounds. The true share with any hit is near 5.9%.
GALK inhibitor = blocks human galactokinase activity | P51570 | Purified GALK, Kinase-Glo residual ATP luminescence | Potency, µM (top dose mostly 57.5 µM), for the others: at the top dose activity change, negative = inhibition, hits mostly inhibitors | 270,000 compounds, 0.007% hits | AID 1868; note: potency is the fitted concentration of half-maximal effect
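Kinase-Glo Plus luminescence measured ATP left after a 1 h room-temperature reaction. The reaction used 5 nM GALK, 100 uM galactose and 35 uM ATP at pH 8.0 (20 mM HEPES, 5 mM MgCl2, 60 mM NaCl, 1 mM DTT, 0.01% BSA).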
TrxR1 substrate = substrates of rat thioredoxin reductase 1; 390,000 compounds, 0.01% hits; O89049; Potency, µM (doses to about 114 µM), without a hit: at the top dose activity change, negative = substrate turnover; purified TrxR1 substrate turnover, NADPH consumption readout; note: potency is the fitted concentration of half-maximal effect; nearly all actives have a fitted effect of over 50% in size
Target sequence (O89049 whole entry, looked up): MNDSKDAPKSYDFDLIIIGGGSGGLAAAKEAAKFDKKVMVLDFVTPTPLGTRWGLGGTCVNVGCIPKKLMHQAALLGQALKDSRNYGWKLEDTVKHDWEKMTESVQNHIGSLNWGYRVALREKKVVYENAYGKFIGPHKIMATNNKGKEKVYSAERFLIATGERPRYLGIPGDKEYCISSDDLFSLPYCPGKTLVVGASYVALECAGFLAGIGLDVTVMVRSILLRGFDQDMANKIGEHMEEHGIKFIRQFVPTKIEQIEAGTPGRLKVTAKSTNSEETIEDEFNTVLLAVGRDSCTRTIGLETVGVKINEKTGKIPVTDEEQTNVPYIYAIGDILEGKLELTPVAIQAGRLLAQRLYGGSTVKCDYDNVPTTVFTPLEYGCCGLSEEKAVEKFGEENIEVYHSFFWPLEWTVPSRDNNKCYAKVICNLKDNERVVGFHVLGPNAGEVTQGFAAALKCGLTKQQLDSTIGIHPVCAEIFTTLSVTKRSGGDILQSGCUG
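Rat TrxR1, dispensed at 90 nM, was prereduced with 400 uM NADPH (final) for 5 min at ~22 deg C, then incubated with compound 15 min before 400 uM selenite. A first-read NADPH fluorescence drop versus no-compound background flagged substrates.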
rTrxR1 inhibitor = rat TrxR1 inhibition. recombinant rTrxR1, NADPH fluorescence consumption, selenite substrate. Potency, µM (top dose mostly 114 µM), inactives show at the highest dose activity change, negative = inhibition, most hits filed as inhibitors. O89049. 390,000 compounds, 1% hits; note: potency is the fitted concentration of half-maximal effect; nearly all actives have a fitted effect of over 65% in size
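Rat TrxR1 (90 nM in the dispensed reagent) was pre-reduced with 400 uM NADPH for 5 min at room temperature, then incubated with compound for 15 min. After 400 uM selenite was added, NADPH fluorescence (Ex 340/Em 450 nm) was followed for 8 min.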
Gal4-VP16 FLuc = Gal4-VP16 reporter inhibition counter-screen; Potency, µM (series often up to 53.6 µM), inactives show at the top dose activity, negative = inhibition, hits mostly inhibitors; Drosophila S2 Gal4-VP16 UAS-luciferase, luminescence, 20 h; AID 2546; 310,000 compounds, 3.5% hits;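 note: Gal4-VP16 expression switched on by copper sulfate through the metallothionein promoter; potency is the fitted concentration of half-maximal effect; nearly all actives have a fitted effect of over 50% in size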
RORg inh = ROR gamma (mouse) transcription inhibition. P51450. Drosophila S2 Gal4-RORgamma UAS-luciferase reporter, 20 h. Potency, µM (doses to about 53.6 µM), for inactives: at the highest dose activity change, negative = inhibition, usual class: inhibitors. 310,000 compounds, 5.4% hits. AID 2551; note: potency is the fitted concentration of half-maximal effect; nearly all actives have a fitted effect of over 60% in size
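Schneider cells (Drosophila), stable Gal4 DBD–ROR gamma + UAS-luc; 1 hr cmpd preincubation; Cu2+ induction 700 uM final; 20 hr ambient; luminescence.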
Coupling enz = coupling enzyme interference in Giardia aldolase counter-screen; activity change, negative = inhibition, % at 58.2 µM, hits read low; 290,000 compounds, 0.67% hits; coupling enzyme system counterscreen, AmpLite Red fluorescence; AID 2472; in the data active = activity change below about -30%
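First, compound is pin-transferred into glyceraldehyde-3-phosphate coupling-enzyme reagent at 57.5 uM final and held 10 min at RT. Next, substrate, coupling system and AmpLite Red are added. After 20 min RT, fluorescence (525/598 nm) is read.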
* hit, by the source's call; u = inconclusive; x = not tested or not shown; ! = a repeat was not active; [ ] = remark or other dose. Unless noted, calls come from the whole dose curve; as a rule, active = well fitted curve in the direction sought with a large enough effect; inconclusive = small, poorly fitted or top-dose-only effect, or another doubt; inactive = no such curve, though single readings can be large; an effect the other way counts as inactive or inconclusive. % is set by controls: 0 for no effect and ±100 for the full control effect.

SMILES	GALK inhibitor	TrxR1 substrate	rTrxR1 inhibitor	Gal4-VP16 FLuc	RORg inh	Coupling enz
CC(C)(C)c1ccc(OCC(=O)N(Cc2cccs2)C2CCS(=O)(=O)C2)cc1 (stereo not given)	x	-6.7%	1.1%[57.1 µM]	-6.7%	0.3%	-0.9
Cc1ccc(NC(=S)NC(=O)c2cncc(Br)c2)cc1Cl	x	-8.1%	28.8%[57.1 µM]	x	x	x
CC(=O)CSc1nc(-c2ccccc2)c(-c2ccccc2)o1	1.0%	8.4%	9.4%	-8.9%	6.7%	-0.7
CCCCc1ccc(NC(=S)NCc2ccc(OC)cc2)cc1	-3.3%	-3.8%	6.0%	u	3.98µM*	-0.6
NC(N)=Nc1nc(CSCC/C(N)=N/S(N)(=O)=O)cs1	x	4.1%[57.1 µM]	5.7%[57.1 µM]	6.0%	10.6%	4.4
CCCCc1ccc(NC(=S)NCc2cccs2)cc1	x	-2.8%	-11.9%	u	2.24µM*	-2.0
CCOC(=O)c1cc(C(C)(C)C)oc1CNC(=O)c1c(C)oc2c1CCCC2	0.1%	-8.0%	u	-17.8%	93.8%	2.3
CN1CCN(C(=O)c2ccc3c(=O)n(Cc4ccc5c(c4)OCO5)c(=S)[nH]c3c2)CC1	x	6.3%	-12.7%	x	x	x
Cc1cccc(-c2[nH]c(C(C)(C)C)nc2-c2ccc3c(c2)OCO3)n1	x	x	x	7.08µM*	1.78µM*	0.8
COc1c(C(=O)NCCSC(C)(C)C)ccc2ccccc12	-0.1%	2.9%[57.1 µM]	-7.0%[57.1 µM]	0.0%	2.24µM*	2.4
COc1ccc(CNC(=O)/C(C)=C\C(=O)O)cc1	0.7%	12.2%	8.1%[57.1 µM]	10µM*	5.62µM*	-9.2
O=C(NCc1ccco1)c1cc(-c2cccs2)on1	-1.5%	7.4%	-4.1%	8.1%	3.7%	2.7
CCCC(=O)OCCNc1cc(SCc2ccco2)c2nonc2c1[N+](=O)[O-]	0.6%	-16.3%	3.98µM*	u	u	-12.7
CN(c1ccccc1C(=O)Nc1cccc(Br)c1)S(=O)(=O)c1ccccc1	2.5%	-10.2%	9.7%	-5.6%	-12.7%	-3.2
O=C1CC(SCc2nc3ccccc3[nH]2)C(=O)N1c1ccc(Cl)cc1 (stereo not given)	-1.4%	-10.0%	-33.2%	6.31µM*	3.55µM*	0.7
COc1c(O)cc2oc3cc(O)c(CC=C(C)C)c(O)c3c(=O)c2c1CC=C(C)C	x	x	x	25.1µM*!	u	-4.7
CC1=Nc2cccc3cccc(c23)N1	-1.0%	3.6%	u	-19.5%	12.6µM*	0.1
CCN(CC)C(=O)c1ccc(Oc2ccc([N+](=O)[O-])cc2Cl)cc1	3.5%	2.8%[57.1 µM]	29.9%[57.1 µM]	-7.7%	38.9%	0.9
COc1ccc(C(=O)Oc2cccc3cccnc23)cc1[N+](=O)[O-]	-2.1%	-2.9%[57.1 µM]	9.7%[57.1 µM]	3.16µM*	2.24µM*	-7.3
CCCCNC(=S)Nc1ccccc1F	-1.6%	-5.4%[57.1 µM]	-13.8%[57.1 µM]	u	11.2µM*	x
CSc1ccc(/C=N/NC(=O)c2sccc2C)cc1	0.7%	10.6%	9.8%	u	8.91µM*	1.4
CC1=NN(C(N)=S)C(=O)C1N=Nc1ccc(Br)cc1 (stereo not given)	0.0%	3.0%[57.1 µM]	10.0%[57.1 µM]	1.26µM*	0.447µM*	7.1
O=C(CCN1CCOCC1)NNC(=S)NC(=O)c1ccc(Br)cc1	-7.2%	-0.5%[57.1 µM]	-1.5%[57.1 µM]	u	11.2µM*	-0.4
Cc1ccc(NC(=O)c2ccc3c(c2)N(CC(=O)NC(C)C)C(=O)C(C)(C)O3)cc1	0.2%	1.2%	10.9%	1.9%	-13.0%	-0.1
CCC(C)NC(=S)Nc1ccccc1 (stereo not given)	1.2%	5.2%	-1.9%	u	5.62µM*	0.9
SMILES	GALK inhibitor	TrxR1 substrate	rTrxR1 inhibitor	Gal4-VP16 FLuc	RORg inh	Coupling enz
CCCOc1ccc([N+](=O)[O-])cc1C1NC(=S)NC(c2ccccc2)=C1C(=O)OCC (stereo not given)	-2.9%	-8.2%	-6.7%	20µM*	6.31µM*	-2.8
CCN1C(=O)[C@H]2[C@H]3CN=C(SCc4ccccc4)N3[C@@](C)(C(=O)OC)[C@H]2C1=O	x	1.5%[2.29 µM]	21.4%	x	x	x
CCOc1ccc(-c2cnc3ccccc3n2)cc1	-0.7%	9.0%	2.7%	8.91µM*	3.55µM*	-1.1
CC1CCc2c(sc(NC(=O)CCc3nc4ccccc4c(=O)[nH]3)c2C#N)C1 (stereo not given)	x	1.2%	-13.5%	x	x	x
COc1ccc(OC(=O)N2C/C(=C/c3ccccc3)C(=O)/C(=C\c3ccccc3)C2)cc1	x	-5.9%	-17.1%	x	x	x
O=C(N/N=C/c1cc(Br)ccc1O)c1ccccc1Cl	x	-12.1%	-18.1%	2.51µM*	0.562µM*	1.3
COC(=O)c1ccc(NC(=O)CCc2c(C)nc3ncnn3c2C)cc1	-2.7%	2.3%	4.9%	-0.4%	-14.5%	0.2
C=CCC(c1ccccc1)N(C(C)=O)c1ccco1 (stereo not given)	-0.6%	-1.2%[57.1 µM]	-3.0%[57.1 µM]	-9.0%[10 µM]	38.4%	-3.2
COc1ccc(/C=N/Nc2ccc(C(F)(F)F)cc2[N+](=O)[O-])cc1	0.9%	-10.0%	-4.7%	-7.1%	3.3%	0.6
O=C(Oc1ccccc1[N+](=O)[O-])c1cccnc1	-3.1%	-4.1%	14.1µM*	-0.4%	-11.7%	-0.3
O=[N+]([O-])c1cncc([N+](=O)[O-])c1Nc1cccc(O)c1	7.0%	-1.8%	3.2%	11.2µM*	u	1.3
O=C(OCc1cc(=O)n2ccsc2n1)c1ccccc1NCCO	x	17.3%	4.1%	x	x	x
Oc1c(C(Nc2nccs2)c2ccc(C(F)(F)F)cc2)ccc2cccnc12 (stereo not given)	0.2%	-4.6%	-10.8%	1µM*	0.562µM*	-10.1
O=C(Nc1ccc(F)cc1)Nn1cnnc1	1.2%	-0.2%	14.8%	-1.7%	-12.6%	-0.8
Fc1ccc(C(c2nnnn2C2CCCC2)N2CCN(Cc3ccncc3)CC2)cc1 (stereo not given)	2.1%	5.2%[57.1 µM]	16.5%[57.1 µM]	-1.1%	-1.2%	-0.2
CCOC(=O)c1cccc(NC(=S)NC(=O)c2cccnc2)c1	-2.2%	1.2%	u	u	12.6µM*	4.2
O=c1c(N=Nc2ccc(O)cc2)c(-c2ccccc2)[nH]n1-c1ccc([N+](=O)[O-])cc1	0.7%	4.2%[57.1 µM]	4.1%[57.1 µM]	-1.6%	-1.0%	0.1
CC(C)(C)C(=O)/C=C/Nc1ccccc1O	-2.4%	-11.7%[57.1 µM]	u	7.3%	-6.1%	-4.4
O=C(c1cc(-c2ccc(Cl)c(Cl)c2)on1)N1CCOCC1	-0.7%	2.3%	13.7%[0.457 µM]	-0.3%	9.3%	0.2
Cc1ccc(/C=N/NC(=O)c2cc(C)oc2C)cc1	2.7%	-2.3%	12.4%	u	-41.7%	2.4
Cc1c(NC(=O)c2cc3nc(-c4ccc(Br)cc4)cc(C(F)(F)F)n3n2)c(=O)n(-c2ccccc2)n1C	-1.4%	3.1%[57.1 µM]	9.1%[57.1 µM]	3.4%	4.5%	-3.5
